# Measured values reported in PubChem BioAssay (NCI).
# This is part of a sample that, as a whole, favours compounds with a hit. Of some 79,000 tested, about 15% had one in any assay. Unmarked numbers belong to inactive results. Calls of active or inactive are those of the source. No stated cut-off is given here; in the data, active means growth inhibition above about 70%; inactive means the rest.
# Tests used:
# [1] = NCI Yeast Anticancer Drug Screen. Data for the rad52 strain (AID 147);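 further: 0% = growth of vehicle-treated control cultures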; conditions: S. cerevisiae rad52 mutant growth inhibition, active compounds read high
# How it was run: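 Yeast strain carrying a DNA damage repair alteration was exposed to test compounds. Growth inhibition was measured relative to vehicle-treated controls.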
# [2] = NCI Yeast Anticancer Drug Screen. Data for the wt1 strain (AID 149);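 further: 0% = growth of vehicle-treated wt1 cultures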; conditions: S. cerevisiae wt1 strain (SPY 50644) growth inhibition, active compounds read high
# How it was run: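 wt1 yeast, compound-treated; % growth inhibition vs vehicle control.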
# [3] = NCI Yeast Anticancer Drug Screen. Data for the rad50EPP+ strain (AID 151);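 further: 0% = growth of vehicle-treated control cultures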; conditions: S. cerevisiae rad50 mutant strain, active compounds read high
# How it was run: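 Yeast strain carrying rad50 alteration (rad50EPP+) exposed to compounds; growth inhibition measured relative to vehicle-treated controls.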
# [4] = NCI Yeast Anticancer Drug Screen. Data for the mgt1 strain (AID 153); conditions: S. cerevisiae mgt1 mutant growth inhibition, active compounds read high
# How it was run: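 Yeast mgt1 strain (DNA repair/cell-cycle alteration panel) exposed to compounds; growth inhibition measured relative to vehicle-treated controls.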
# [5] = NCI Yeast Anticancer Drug Screen. Data for the rad50 strain (AID 155);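 further: 0% = growth of vehicle-only cultures of the same strain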; conditions: S. cerevisiae rad50 strain growth inhibition, active compounds read high
# How it was run: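 Genetically altered yeast (DNA repair pathway); compound treatment; growth inhibition vs vehicle ctrl.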
# [6] = NCI Yeast Anticancer Drug Screen. Data for the mec2-1 strain (AID 157); conditions: S. cerevisiae mec2-1 strain, active compounds read high
# How it was run: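 mec2-1 yeast strain, carrying an alteration in DNA damage repair or cell cycle control, was exposed to compounds; growth inhibition was measured relative to vehicle-treated controls.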
# [7] = NCI Yeast Anticancer Drug Screen. Data for the rad14 strain (AID 159);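 further: 0% = growth of vehicle-treated control cultures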; conditions: S. cerevisiae rad14 strain growth inhibition, active compounds read high
# How it was run: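 Test compounds were applied to a repair-deficient yeast strain. Its growth was then compared with that of cultures given vehicle alone, and inhibition was expressed relative to those controls.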
# [8] = NCI Yeast Anticancer Drug Screen. Data for the sgs1 mgt1 strain (AID 161);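 further: 0% = growth of cultures given vehicle only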; conditions: S. cerevisiae sgs1 mgt1 strain, active compounds read high
# How it was run: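 Percent growth inhibition was derived by comparing compound-exposed mutant yeast with vehicle-exposed cultures. The strain carries alterations in DNA damage repair.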
# [9] = NCI Yeast Anticancer Drug Screen. Data for the CLN2oe strain (AID 163);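 further: 0% = growth of vehicle-only control cultures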; conditions: S. cerevisiae CLN2oe strain, active compounds read high
# How it was run: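 Yeast cells carrying a defined cell-cycle control alteration were exposed to test compounds. Growth inhibition was scored against vehicle-treated control cultures.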
# [10] = NCI Yeast Anticancer Drug Screen. Data for the cln2 rad14 strain (AID 165);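 further: 0% = growth equal to vehicle treated cultures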; conditions: S. cerevisiae cln2 rad14 strain, active compounds read high
# How it was run: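 Yeast carrying cln2 and rad14 alterations (cell cycle control and DNA damage repair) were exposed to compounds. Growth inhibition was measured against vehicle-treated controls.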
# [11] = NCI Yeast Anticancer Drug Screen. Data for the bub3 strain (AID 167); conditions: S. cerevisiae bub3 mutant strain, active compounds read high
# How it was run: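 Yeast carrying a defined mutation is treated with each compound, and growth is compared with that of vehicle-exposed cells to give inhibition.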
# [12] = NCI Yeast Anticancer Drug Screen. Data for the wt2 strain (AID 169);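 further: 0% = growth of vehicle-treated yeast cultures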; conditions: S. cerevisiae wt2 strain growth inhibition, active compounds read high
# How it was run: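 Yeast cells were exposed to test compounds, and growth inhibition was measured relative to vehicle-treated controls.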
# [13] = NCI Yeast Anticancer Drug Screen. Data for the sgs1 strain (AID 173);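 further: 0% = growth of vehicle-only control cultures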; conditions: S. cerevisiae sgs1 mutant, active compounds read high
# How it was run: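 Yeast mutant strains carrying defined defects in DNA damage repair or cell cycle control were exposed to test compounds. Growth inhibition was scored against vehicle-treated controls.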
# [14] = NCI Yeast Anticancer Drug Screen. Data for the mlh1 rad18 strain (AID 175); conditions: S. cerevisiae mlh1 rad18 strain growth inhibition, active compounds read high
# How it was run: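 Growth inhibition of the yeast strain was measured after compound exposure and expressed relative to vehicle-treated controls. The strain carries defined defects in DNA damage repair.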
# [15] = NCI Yeast Anticancer Drug Screen. Data for the rad18 strain (AID 177); conditions: S. cerevisiae rad18 mutant growth inhibition, active compounds read high
# How it was run: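 Yeast carrying a defined DNA damage repair alteration were exposed to compounds. Growth inhibition was expressed relative to vehicle-treated controls.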
# [16] = at 5.0 µM (retest, dose inferred, filed as 0.5)
# [17] = at 50.0 µM (retest, dose inferred, filed as 5.0)
structure (smiles),measurement,setting,value
COc1ccc(O)c(/C=N\Nc2ccccc2)c1,growth inhibition,[1]; at 1.2 µM,-10%
same,growth inhibition,[1]; at 3.7 µM,-11%
same,growth inhibition,[1]; at 11.0 µM,-3%
same,growth inhibition,[1]; at 33.0 µM,54%
same,growth inhibition,[1]; at 100.0 µM,55%
same,growth inhibition,[2]; at 1.2 µM,-1%
same,growth inhibition,[2]; at 3.7 µM,5%
same,growth inhibition,[2]; at 11.0 µM,11%
same,growth inhibition,[2]; at 33.0 µM,12%
same,growth inhibition,[2]; at 100.0 µM,33%
same,growth inhibition,[3]; at 1.2 µM,-8%
same,growth inhibition,[3]; at 3.7 µM,-18%
same,growth inhibition,[3]; at 11.0 µM,13%
same,growth inhibition,[3]; at 33.0 µM,50%
same,growth inhibition,[3]; at 100.0 µM,70% (active)
same,growth inhibition,[4]; at 1.2 µM,-6%
same,growth inhibition,[4]; at 3.7 µM,-7%
same,growth inhibition,[4]; at 11.0 µM,-6%
same,growth inhibition,[4]; at 33.0 µM,-6%
same,growth inhibition,[4]; at 100.0 µM,36%
same,growth inhibition,[5]; at 1.2 µM,-14%
same,growth inhibition,[5]; at 3.7 µM,-9%
same,growth inhibition,[5]; [16],-124%
same,growth inhibition,[5]; at 11.0 µM,-4%
same,growth inhibition,[5]; at 33.0 µM,25%
same,growth inhibition,[5]; [17],71% (active)
same,growth inhibition,[5]; at 50.0 µM,99.4% (active)
same,growth inhibition,[5]; at 100.0 µM,73% (active)
same,growth inhibition,[6]; at 1.2 µM,-6%
same,growth inhibition,[6]; at 3.7 µM,-5%
same,growth inhibition,[6]; [16],-52%
same,growth inhibition,[6]; at 11.0 µM,-5%
same,growth inhibition,[6]; at 33.0 µM,-5%
same,growth inhibition,[6]; [17],-12%
same,growth inhibition,[6]; at 50.0 µM,99.3% (active)
same,growth inhibition,[6]; at 100.0 µM,-2%
same,growth inhibition,[7]; at 1.2 µM,0%
same,growth inhibition,[7]; at 3.7 µM,-1%
same,growth inhibition,[7]; at 11.0 µM,5%
same,growth inhibition,[7]; at 33.0 µM,30%
same,growth inhibition,[7]; at 100.0 µM,94% (active)
same,growth inhibition,[8]; [16],-64%
same,growth inhibition,[8]; [17],-22%
same,growth inhibition,[8]; at 50.0 µM,98.8% (active)
same,growth inhibition,[9]; at 1.2 µM,-8%
same,growth inhibition,[9]; at 3.7 µM,-9%
same,growth inhibition,[9]; at 11.0 µM,-14%
same,growth inhibition,[9]; at 33.0 µM,-14%
same,growth inhibition,[9]; at 100.0 µM,21%
same,growth inhibition,[10]; [16],-61%
same,growth inhibition,[10]; [17],-19%
same,growth inhibition,[10]; at 50.0 µM,99% (active)
same,growth inhibition,[11]; at 1.2 µM,-9%
same,growth inhibition,[11]; at 3.7 µM,-9%
same,growth inhibition,[11]; [16],-73%
same,growth inhibition,[11]; at 11.0 µM,-9%
same,growth inhibition,[11]; at 33.0 µM,6%
same,growth inhibition,[11]; [17],-4%
same,growth inhibition,[11]; at 50.0 µM,98.9% (active)
same,growth inhibition,[11]; at 100.0 µM,49%
same,growth inhibition,[12]; at 1.2 µM,3%
same,growth inhibition,[12]; at 3.7 µM,8%
same,growth inhibition,[12]; at 11.0 µM,21%
same,growth inhibition,[12]; at 33.0 µM,51%
same,growth inhibition,[12]; at 100.0 µM,96% (active)
same,growth inhibition,[13]; at 1.2 µM,-13%
same,growth inhibition,[13]; at 3.7 µM,-9%
same,growth inhibition,[13]; at 11.0 µM,11%
same,growth inhibition,[13]; at 33.0 µM,39%
same,growth inhibition,[13]; at 100.0 µM,94% (active)
same,growth inhibition,[14]; [16],-132%
same,growth inhibition,[14]; [17],13%
same,growth inhibition,[14]; at 50.0 µM,98.5% (active)
same,growth inhibition,[15]; at 1.2 µM,-9%
same,growth inhibition,[15]; at 3.7 µM,-8%
same,growth inhibition,[15]; at 11.0 µM,-2%
same,growth inhibition,[15]; at 33.0 µM,14%
same,growth inhibition,[15]; at 100.0 µM,54%
S=C(N/N=C(/c1ccccc1)c1ccccn1)N1CCCCCC1,growth inhibition,[1]; at 1.2 µM,42%
same,growth inhibition,[1]; at 3.7 µM,52%
same,growth inhibition,[1]; at 11.0 µM,57%
same,growth inhibition,[1]; at 33.0 µM,57%
same,growth inhibition,[1]; at 100.0 µM,41%
same,growth inhibition,[2]; at 1.2 µM,-3%
same,growth inhibition,[2]; at 3.7 µM,3%
same,growth inhibition,[2]; at 11.0 µM,4%
same,growth inhibition,[2]; at 33.0 µM,2%
same,growth inhibition,[2]; at 100.0 µM,-2%
same,growth inhibition,[3]; at 1.2 µM,5%
same,growth inhibition,[3]; at 3.7 µM,7%
same,growth inhibition,[3]; at 11.0 µM,8%
same,growth inhibition,[3]; at 33.0 µM,3%
same,growth inhibition,[3]; at 100.0 µM,6%
same,growth inhibition,[4]; at 1.2 µM,-5%
same,growth inhibition,[4]; at 3.7 µM,-7%
same,growth inhibition,[4]; at 11.0 µM,16%
same,growth inhibition,[4]; at 33.0 µM,-18%
same,growth inhibition,[4]; at 100.0 µM,-6%
same,growth inhibition,[5]; at 1.2 µM,0%
same,growth inhibition,[5]; at 3.7 µM,6%
same,growth inhibition,[5]; [16],5%
same,growth inhibition,[5]; at 11.0 µM,-20%
same,growth inhibition,[5]; at 33.0 µM,4%
same,growth inhibition,[5]; [17],96% (active)
same,growth inhibition,[5]; at 50.0 µM,76.7% (active)
same,growth inhibition,[5]; at 100.0 µM,8%
same,growth inhibition,[6]; at 1.2 µM,1%
same,growth inhibition,[6]; at 3.7 µM,0%
same,growth inhibition,[6]; [16],24%
same,growth inhibition,[6]; at 11.0 µM,4%
same,growth inhibition,[6]; at 33.0 µM,1%
same,growth inhibition,[6]; [17],97% (active)
same,growth inhibition,[6]; at 50.0 µM,80.5% (active)
same,growth inhibition,[6]; at 100.0 µM,4%
same,growth inhibition,[7]; at 1.2 µM,-5%
same,growth inhibition,[7]; at 3.7 µM,-4%
same,growth inhibition,[7]; at 11.0 µM,-4%
same,growth inhibition,[7]; at 33.0 µM,-5%
same,growth inhibition,[7]; at 100.0 µM,-1%
same,growth inhibition,[8]; [16],75% (active)
same,growth inhibition,[8]; [17],96% (active)
same,growth inhibition,[8]; at 50.0 µM,85.4% (active)
same,growth inhibition,[9]; at 1.2 µM,5%
same,growth inhibition,[9]; at 3.7 µM,0%
same,growth inhibition,[9]; at 11.0 µM,4%
same,growth inhibition,[9]; at 33.0 µM,-4%
same,growth inhibition,[9]; at 100.0 µM,7%
same,growth inhibition,[10]; [16],18%
same,growth inhibition,[10]; [17],96% (active)
same,growth inhibition,[10]; at 50.0 µM,82.5% (active)
same,growth inhibition,[11]; at 1.2 µM,4%
same,growth inhibition,[11]; at 3.7 µM,16%
same,growth inhibition,[11]; [16],95% (active)
same,growth inhibition,[11]; at 11.0 µM,22%
same,growth inhibition,[11]; at 33.0 µM,13%
same,growth inhibition,[11]; [17],97% (active)
same,growth inhibition,[11]; at 50.0 µM,87.8% (active)
same,growth inhibition,[11]; at 100.0 µM,2%
same,growth inhibition,[12]; at 1.2 µM,5%
same,growth inhibition,[12]; at 3.7 µM,7%
same,growth inhibition,[12]; at 11.0 µM,12%
same,growth inhibition,[12]; at 33.0 µM,10%
same,growth inhibition,[12]; at 100.0 µM,5%
same,growth inhibition,[14]; [16],93% (active)
same,growth inhibition,[14]; [17],97% (active)
same,growth inhibition,[14]; at 50.0 µM,86.2% (active)
CCCCCCCCCCCC(=O)N(C)C,growth inhibition,[1]; at 1.2 µM,-12%
same,growth inhibition,[1]; at 3.7 µM,-6%
same,growth inhibition,[1]; at 11.0 µM,-19%
same,growth inhibition,[1]; at 33.0 µM,30%
same,growth inhibition,[1]; at 100.0 µM,98% (active)
same,growth inhibition,[2]; at 1.2 µM,-15%
same,growth inhibition,[2]; at 3.7 µM,-13%
same,growth inhibition,[2]; at 11.0 µM,-14%
same,growth inhibition,[2]; at 33.0 µM,-14%
same,growth inhibition,[2]; at 100.0 µM,99% (active)
same,growth inhibition,[3]; at 1.2 µM,5%
same,growth inhibition,[3]; at 3.7 µM,18%
same,growth inhibition,[3]; at 11.0 µM,20%
same,growth inhibition,[3]; at 33.0 µM,47%
same,growth inhibition,[3]; at 100.0 µM,90% (active)
same,growth inhibition,[4]; at 1.2 µM,7%
same,growth inhibition,[4]; at 3.7 µM,3%
same,growth inhibition,[4]; at 11.0 µM,18%
same,growth inhibition,[4]; at 33.0 µM,23%
same,growth inhibition,[4]; at 100.0 µM,99% (active)
same,growth inhibition,[5]; at 1.2 µM,-2%
same,growth inhibition,[5]; at 3.7 µM,-5%
same,growth inhibition,[5]; [16],38%
same,growth inhibition,[5]; at 11.0 µM,-18%
same,growth inhibition,[5]; at 33.0 µM,29%
same,growth inhibition,[5]; [17],92% (active)
same,growth inhibition,[5]; at 50.0 µM,90.5% (active)
same,growth inhibition,[5]; at 100.0 µM,98% (active)
same,growth inhibition,[6]; at 1.2 µM,-34%
same,growth inhibition,[6]; at 3.7 µM,-24%
